Reference: PubChem BioAssay (NCATS)
Inconclusive results are not listed. Values without a mark were called inactive. Activity calls are given as the source filed them. Calls come from the whole dose curve; as a rule, active = well fitted inhibition curve with a large enough effect; inconclusive = small, poorly fitted or top-dose-only effect; inactive = flat fitted curve, though single readings scatter.

System: PC49
Test: qHTS profiling for inhibitors of Plasmodium falciparum proliferation (AID 504749); note: nearly all actives have a fitted effect of over 60% in size;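 for activity, negative = inhibition: 0% = DMSO vehicle and full inhibition = artemisinin control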
Settings: P. falciparum in erythrocytes, SYBR Green DNA, 72 h; series mostly up to 28.7 µM; activity, negative = inhibition: at the top concentration
Summary of the method: (§1)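 Readout was DNA-dye fluorescence from lysed cultures, ex 485/em 535 nm. Parasitized red cells had grown 72 h with compound; data scaled between 0.29 uM artemisinin and DMSO wells and corrected using vehicle-only plates.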
Potency is the fitted concentration of half-maximal effect.

First: C#C[C@]1(O)CC[C@H]2[C@@H]3CCc4cc(O)ccc4[C@H]3CC[C@@]21C
Second: Cc1[nH]cnc1CN1CCc2c(c3ccccc3n2C)C1=O
The “activity, negative = inhibition” value of the first is higher: 7.88% for the first, -13.7% for the second.

Compared with `C[S+](CC[C@H](N)C(=O)O)C[C@H]1O[C@@H](n2cnc3c(N)ncnc32)[C@H](O)[C@@H]1O` (stereo partly specified), `Cc1ccccc1CNc1ncnc2c1ncn2C1OC(CO)C(O)C1O` (stereo unspecified) is higher in “activity, negative = inhibition” value: 2.54% for the first, 8.58% for the second.

Compared with `COc1cc(/C=C/C(=O)CC(=O)/C=C/c2ccc(O)c(OC)c2)ccc1O`, `O=C(O)c1cc(O)c(O)c(O)c1` is lower in “activity, negative = inhibition” value: -2% for the first, -19.3% for the second.

First: CCCCC[C@H](O)/C=C/[C@@H]1[C@@H](C/C=C\CCCC(=O)O)[C@@H](O)C[C@H]1O
Second: CCCCCC[C@@H](O)C/C=C\CCCCCCCC(=O)O
The “activity, negative = inhibition” value of the first is higher: 3.68% for the first, -2.35% for the second.

Going from `C=CC(N)CCC(=O)O` (stereo unspecified) to `CC1(C)C[C@@H]1C(=O)N/C(=C\CCCCSC[C@H](N)C(=O)O)C(=O)O`, the “activity, negative = inhibition” value rises from 0.572% to 3.23%.

First: CCCCCCOc1ccccc1C(N)=O
Second: O=C(O)/C=C/C(O)c1ccc(Cl)cc1 (stereo unspecified)
The “activity, negative = inhibition” value of the first is lower: 0.333% for the first, 2.51% for the second.

Going from `Oc1c(Br)cc(Br)c2cccnc12` to `N=c1ccn2c(n1)O[C@H]1[C@H](O)[C@@H](CO)O[C@H]12`, the “activity, negative = inhibition” value rises from 4.43% to 8.24%.

Going from `CC1OC1P(=O)(O)O` (stereo unspecified) to `O=C(O)[C@H](O)[C@@H](O)[C@H](O)[C@H](O)CO`, the “activity, negative = inhibition” value rises from -1.17% to 5.76%.

In the case of `O=C(O)COc1ccc(C(=O)c2cccs2)c(Cl)c1Cl`, the Potency is reported as “inactive”.
`C=C(Nc1ccc(OCC)cc1)Nc1ccc(OCC)cc1` was tested, and the Potency was “inactive”.
For `CN1[C@@H](CC(=O)c2ccccc2)CCC[C@H]1C[C@H](O)c1ccccc1`, the Potency was 7.08 µM (active).
With `CC(=O)[C@]1(O)Cc2c(O)c3c(c(O)c2[C@@H](O[C@H]2C[C@H](N)[C@H](O)[C@H](C)O2)C1)C(=O)c1c(O)cccc1C3=O` the Potency was 8.91 µM (active).
In the case of `C=CCN1C(=O)C(CC(C)C)NC1=S` (stereo unspecified), the Potency is reported as “inactive”.

System: SC27B
Test: as above
Settings: P. falciparum in erythrocytes, SYBR Green DNA, 72 h; series mostly up to 28.7 µM; activity, negative = inhibition: at the top concentration
Summary of the method: as §1

First: C#C[C@]1(O)CC[C@H]2[C@@H]3CCc4cc(O)ccc4[C@H]3CC[C@@]21C
Second: Cc1[nH]cnc1CN1CCc2c(c3ccccc3n2C)C1=O
The “activity, negative = inhibition” value of the first is lower: -16.1% for the first, -3.64% for the second.

Going from `C[S+](CC[C@H](N)C(=O)O)C[C@H]1O[C@@H](n2cnc3c(N)ncnc32)[C@H](O)[C@@H]1O` (stereo partly specified) to `Cc1ccccc1CNc1ncnc2c1ncn2C1OC(CO)C(O)C1O` (stereo unspecified), the “activity, negative = inhibition” value falls from 13.8% to 8.49%.

First: CCCCC[C@H](O)/C=C/[C@@H]1[C@@H](C/C=C\CCCC(=O)O)[C@@H](O)C[C@H]1O
Second: CCCCCC[C@@H](O)C/C=C\CCCCCCCC(=O)O
The “activity, negative = inhibition” value of the first is lower: -4.02% for the first, -1.91% for the second.

First: C=CC(N)CCC(=O)O (stereo unspecified)
Second: CC1(C)C[C@@H]1C(=O)N/C(=C\CCCCSC[C@H](N)C(=O)O)C(=O)O
The “activity, negative = inhibition” value of the first is lower: 1.71% for the first, 1.77% for the second.

First: CCCCCCOc1ccccc1C(N)=O
Second: O=C(O)/C=C/C(O)c1ccc(Cl)cc1 (stereo unspecified)
The “activity, negative = inhibition” value of the first is lower: 2.63% for the first, 3.54% for the second.

Going from `Oc1c(Br)cc(Br)c2cccnc12` to `O=C(O)c1cc(O)c(O)c(O)c1`, the “activity, negative = inhibition” value falls from -8.75% to -20.3%.

Compared with `O=C1CN(/N=C/c2ccc(-c3ccc([N+](=O)[O-])cc3)o2)C(=O)N1`, `N=c1ccn2c(n1)O[C@H]1[C@H](O)[C@@H](CO)O[C@H]12` is higher in “activity, negative = inhibition” value: -8.4% for the first, 7.2% for the second.

First: CC1OC1P(=O)(O)O (stereo unspecified)
Second: O=C(O)[C@H](O)[C@@H](O)[C@H](O)[C@H](O)CO
The “activity, negative = inhibition” value of the first is higher: -0.0598% for the first, -0.806% for the second.

In the case of `O=C(O)COc1ccc(C(=O)c2cccs2)c(Cl)c1Cl`, the Potency is reported as “inactive”.
With `C=C(Nc1ccc(OCC)cc1)Nc1ccc(OCC)cc1` the Potency was “inactive”.
For `CC(=O)[C@]1(O)Cc2c(O)c3c(c(O)c2[C@@H](O[C@H]2C[C@H](N)[C@H](O)[C@H](C)O2)C1)C(=O)c1c(O)cccc1C3=O`, the Potency was 12.6 µM (active).
For `C=CCN1C(=O)C(CC(C)C)NC1=S` (stereo unspecified), the Potency was “inactive”.
